Screening data deposited in PubChem BioAssay by NMMLSC.
This is a sample that favours compounds with a hit; in the whole collection about 1.2% have one here.
RGS7-Gao: regulators of human RGS7-Galphao interaction; 0.35% of 220,000 active; binding response (% of control), % at 10 µM; P09471; AID 1439; Multiplexed bead flow cytometry, RGS7-Galphao binding; actives lie on both sides; in the data active = binding response below about 49% or above about 150%; inconclusive = no clear call, values can overlap the other calls; inactive = in between;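 also: fluorescent Galphao held in activated GDP-AlF4 state binding bead-coupled RGS7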
Target sequence (P09471 whole entry, looked up): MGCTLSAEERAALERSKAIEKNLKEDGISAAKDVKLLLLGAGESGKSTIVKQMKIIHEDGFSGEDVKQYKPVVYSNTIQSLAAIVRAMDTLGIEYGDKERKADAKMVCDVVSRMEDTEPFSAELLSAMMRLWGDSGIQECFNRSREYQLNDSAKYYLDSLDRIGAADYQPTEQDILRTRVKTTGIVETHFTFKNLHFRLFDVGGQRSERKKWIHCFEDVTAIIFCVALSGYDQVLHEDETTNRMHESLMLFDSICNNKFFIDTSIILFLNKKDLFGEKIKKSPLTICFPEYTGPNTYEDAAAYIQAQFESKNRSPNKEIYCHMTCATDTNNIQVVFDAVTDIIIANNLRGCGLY
GSH bead fluor: compound fluoresces at 488/530 nm on GSH beads; GSH beads flow cytometry, compound fluorescence 488/530 nm; hits give high values; fluorescence (KMESF) at 10 µM; 0.25% of 190,000 active; AID 1776; in the data active = fluorescence above about 89;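 also: glutathione beads carrying GST-tagged Bcl family fusion proteins plus one bare bead set; values are compound well signal with DMSO vehicle wells as background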
Avidin fluor: avidin bead compound fluorescence profile | 0.38% of 220,000 active | fluorescence (KMESF) at 10 µM | Avidin beads, compound fluorescence 488/530 nm, flow cytometry; hits give high values | AID 1775; in the data active = fluorescence above about 47
RGS8-Gao reg: human RGS8-Galphao interaction regulation | P09471 | multiplexed bead flow cytometry, RGS8-Galphao binding; actives lie on both sides | response (percent of control binding), % at 10 µM | 0.34% of 220,000 active | AID 1423; in the data active = response below about 60% or above about 140%; inactive = in between;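 also: Galphao activated as the GDP aluminium fluoride complex binding bead-coupled RGS8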
RGS4-Gao reg: modulates binding of RGS4 to human Galphao; P09471; Multiplexed bead flow cytometry; actives lie on both sides; binding response (% of control), % at 10 µM; 0.33% of 220,000 active; AID 1415; in the data active = binding response below about 49% or above about 150%; inactive = in between;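 also: fluorescent Galphao activated with aluminum fluoride binding bead-coupled RGS4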
RGS16-Gao HTS: modulates binding between human RGS16 and Galphao; bead-based flow cytometry RGS16-Galphao binding, fluorescence; actives lie on both sides; binding response (% of control), % at 10 µM; O15492+P09471; 0.38% of 220,000 active;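 also: Galphao activated by GDP with aluminum fluoride before binding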
RGS4-Gao HTS: RGS4-Galphao interaction regulator (human) | shares compounds with RGS16-Gao HTS | multiplexed bead flow cytometry, RGS–Galpha-o binding | RGS4–Galpha-o binding response, % at 10 µM | 99% of 1,600 active | AID 1504;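 also: fluorescently labeled Galpha-o bound to GDP with aluminium fluoride binding biotinylated RGS beads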
Biotin-avidin: interferes with biotinylated probe binding to avidin beads; shares compounds with RGS16-Gao HTS; streptavidin beads, fluorescein-biotin binding, flow cytometry; inhibition, % at 10 µM; 1,700 tested, under 10 active; AID 1783;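 active = inhibition above 50%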;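 also: median green fluorescence of gated singlet beads compared with DMSO control wells; 0% = DMSO wells and 100% = complete loss of bead fluorescence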
RGS8-Gao single: confirmation of regulators of human RGS8-Galphao interaction; shares compounds with RGS16-Gao HTS; bead-based flow cytometry RGS8-Galphao binding, fluorescence; actives lie on both sides; binding response (% of control), % at 10 µM; 3% of 1,700 active; AID 1836; in the data active = binding response below about 72% or above about 130%; inactive = in between;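 also: Galphao activated as GDP AlF4 complex before binding bead RGS8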
RGS7-Gao confirm: RGS7-Galphao interaction regulation, single point confirmation; shares compounds with RGS16-Gao HTS; bead-based flow cytometry RGS7-Galphao binding; actives lie on both sides; response (percent of control binding), % at 10 µM; 7.8% of 1,700 active; in the data active = response below about 75% or above about 130%; inactive = in between;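 also: fluorescent Galphao activated with GDP and aluminum fluoride binding bead-coupled RGS7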
RGS16-Gao single: confirmation of regulators of human RGS16-Galphao interaction. shares compounds with RGS16-Gao HTS. bead-based flow cytometry, RGS16-Galphao binding; actives lie on both sides. response (% of control binding), % at 10 µM. 4% of 1,700 active; in the data active = response below about 74% or above about 130%; inactive = in between;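 also: Galphao activated as the GDP aluminium fluoride complex binding bead-coupled RGS16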
RGS4-Gao single: confirmation of regulators of human RGS4-Galphao interaction; shares compounds with RGS16-Gao HTS; RGS4-Galphao binding, multiplexed bead flow cytometry; actives lie on both sides; binding response (% of control), % at 10 µM; 4% of 1,700 active; AID 1840; in the data active = binding response below about 74% or above about 130%; inactive = in between
RGS19-Gao single: RGS19-Galphao interaction regulation, single point confirmation. shares compounds with RGS16-Gao HTS. bead-based flow cytometry RGS19-Galphao binding; actives lie on both sides. response (percent of control binding), % at 10 µM. 5% of 1,700 active. AID 1841; in the data active = response below about 50% or above about 160%; inactive = in between;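 also: 100% = no compound control and 0% = blank background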
Target sequence (P09471 whole entry, looked up): as above
Target sequence (P49795 whole entry, looked up): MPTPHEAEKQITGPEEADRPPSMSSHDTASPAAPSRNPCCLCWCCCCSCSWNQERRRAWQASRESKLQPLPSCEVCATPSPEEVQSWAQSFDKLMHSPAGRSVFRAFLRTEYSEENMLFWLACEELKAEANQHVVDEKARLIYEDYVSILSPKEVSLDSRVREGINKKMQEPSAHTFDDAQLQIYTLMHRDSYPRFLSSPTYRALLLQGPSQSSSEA
* hit, by the source's call; i = inactive; ? = inconclusive; / = no result given; [ ] = remark or other dose. Unless noted, no rule for the calls is given here.

SMILES	RGS7-Gao	GSH bead fluor	Avidin fluor	RGS8-Gao reg	RGS4-Gao reg	RGS16-Gao HTS	RGS4-Gao HTS	Biotin-avidin	RGS8-Gao single	RGS7-Gao confirm	RGS16-Gao single	RGS4-Gao single	RGS19-Gao single
O=C1CSC(=S)N1Cc1cccnc1	99.8	65	8	97.4	103.5	100.9	/	/	/	/	/	/	/
CC(C)CCn1c(CN2CCN(Cc3ccccc3)CC2)nc2c1c(=O)[nH]c(=O)n2C	125.9	5	4	145.0*[activator]	134.9	357.3	134.9*	2.1	96.3	93.5	95.5	95.6	87.0
O=C(Nc1ccc(C(=O)O)cc1)Nc1cccc([N+](=O)[O-])c1	121.2	8	15	149.5*[activator]	121.8	660.3	121.8*	1.7	99.6	101.8	100.5	100.6	94.5
OC(COc1ccc(Br)cc1)CN1CCOCC1 (configuration not stated)	/	41	/	/	/	/	/	3.1	104.0	100.8	107.7	100.6	101.4
CN(C)S(=O)(=O)c1cccc(-n2sc3ccccc3c2=O)c1	?	9	4	55.3*	93.4	17.1*	93.4*	/	/	/	/	/	/
Cc1ccc(Cl)cc1N(CC(=O)NC1CCCCC1)S(C)(=O)=O	197.2*[activator]	14	11	246.7*[activator]	180.2*[activator]	i	/	-2.3	102.6	107.8	104.4	102.0	106.5
Cc1cc[n+]2n1CC(O)C2 (configuration not stated)	/	/	/	/	/	/	/	1.8	102.7	97.1	100.7	102.9	84.5
O=[N+]([O-])c1ccc(/C=N/n2c(COc3ccccc3)n[nH]c2=S)cc1	104.2	6	17	102.6	101.9	103.4	/	/	/	/	/	/	/
COc1ccccc1N1CCN(S(=O)(=O)CC23CCC(CC2=O)C3(C)C)CC1 (configuration not stated)	17.1*	30	0	14.9*	23.3*	14.4*	/	-0.4	98.8	100.9	98.4	95.6	70.5
O=C(NC1=NCCS1)c1cccc2ccccc12	103.5	11	5	104.5	102.4	100.0	/	/	/	/	/	/	/
Cc1sc2ncnc(Sc3nnc4sc5ccccc5n34)c2c1C	129.5	8	16	110.8	207.6*[activator]	291.5*[activator]	/	-0.8	99.0	98.3	103.5	97.9	92.3
COc1ccc(CNC(=O)CN(CC2CCCO2)C(=O)CNS(=O)(=O)c2ccc(C)cc2)cc1 (configuration not stated)	99.3	13	15	99.2	94.7	103.0	/	/	/	/	/	/	/
CC1(C)Cc2c(sc3nc4n(-c5ccccc5)cnn4c(=O)c23)CO1	?	/	5	95.0	89.3	90.3	/	/	/	/	/	/	/
Cc1cc(N2CCN(c3ccccc3)CC2)nc(-c2ccccc2O)n1	83.6	13	7	89.6	38.3*	-548.8	/	1.1	100.2	105.5	103.1	102.5	106.1
Cc1ccc(C(=O)N2CCCC2)cc1S(=O)(=O)Nc1cccc(C)c1C	93.7	19	10	100.1	100.3	100.0	/	/	/	/	/	/	/
Cc1cc(Br)ccc1-n1[nH]c(C)c(C=Nc2cccc3nsnc23)c1=O	105.2	10	10	98.2	98.2	100.4	/	/	/	/	/	/	/
CCOc1ccc(C(=O)/C=C/c2cc(OC)c(OC)c(OC)c2)cc1	?	20	9	99.9	101.7	100.8	/	/	/	/	/	/	/
O=C(CCSc1nnc2ccc3ccccc3n12)Nc1ccc(F)cc1	/	37	/	/	/	/	/	-2.4	102.5	102.9	101.5	103.8	108.1
Cc1c(C(=O)NC(C)CCc2ccccc2)cccc1[N+](=O)[O-] (configuration not stated)	104.0	7	19	106.1	105.6	113.4	/	/	/	/	/	/	/
CCOC(=O)c1cccc(-n2c(-c3ccc(OC)cc3)nc3nc4ccccc4nc32)c1	179.5*[activator]	15	124*	97.8	107.8	100.6	107.8*	0.1	95.5	103.5	100.0	100.5	90.3
Cc1ccc(C(=O)C2Oc3ccccc3C3CC(c4ccc(C)cc4)=NN23)cc1 (configuration not stated)	82.6	7	2	57.0*	79.4	14.2	79.4*	-0.9	100.9	97.4	98.5	99.7	92.3
CS(=O)(=O)c1ccc2nc(NC(=O)CCN3C(=O)c4ccccc4C3=O)sc2c1	?	13	13	103.3	103.3	103.2	/	/	/	/	/	/	/
O=C(CN1CCN(c2ncccn2)CC1)N1CCCC1	101.3	14	12	104.3	103.0	106.5	/	/	/	/	/	/	/
CC(=O)c1ccc(OCCn2cnc3ccccc32)cc1	109.1	10	18	119.7	112.4	192.2*[activator]	112.4*	-0.9	99.6	100.7	101.8	100.6	109.3
CCN(CC)c1ccc(NC(=O)Cn2c(C(C)NC(=O)c3ccc(C)cc3)nc3ccccc32)cc1 (configuration not stated)	152.7*[activator]	18	33	114.4	212.0*[activator]	191.7*[activator]	/	-1.0	108.3	99.0	127.7*[activator]	116.8	259.0*[activator]
Cc1cc(=O)[nH]c(SCn2nnc3ccccc3c2=O)n1	29.6*	24	12	36.5*	36.2*	34.4	/	-1.8	99.7	96.8	95.8	96.0	103.2
Cc1cc(-c2nnnn2-c2ccc(F)cc2)no1	?	/	6	100.2	97.8	97.5	/	/	/	/	/	/	/
CCN(CC)CCCNC(=O)C1c2ccccc2C(=O)N(CCOC)C1c1ccc(F)cc1 (configuration not stated)	?	15	9	100.5	102.2	101.1	/	/	/	/	/	/	/
